Compounds without any hit were thinned out: in the full panel of roughly 83,000, 20% have a hit.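 Negative percent growth values reflect cell death: -40 means 40% of the cells present at the start died, and -100 means all died.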 Values without a mark were called inactive. Calls of active or inactive are those of the source. Rule for the calls: active = growth percent below 10; inactive = the rest.

Assay in all cases: NCI-60 one-dose screen, 48 h (100 = growth as untreated, 0 = no growth, -100 = all killed)
Details in all cases: 10 µM unless noted

Experiment [1] concerns NCI-H23 lung.
In experiment [2] the test system is NCI-H226 lung.
Experiment [3] deals with NCI-H322M lung.
Experiment [4] concerns HOP-62 NSCLC.
For experiment [5], the system named is NCI-H460 lung.
Experiment [6] has as its system HOP-92 NSCLC.
For experiment [7], the system named is NCI-H522 lung.
Experiment [8] deals with A549/ATCC NSCLC.
In experiment [9] the test system is 786-0 renal.
The subject of experiment [10] is COLO 205 colon.

In the case of `Cc1ccccc1NS(=O)(=O)c1cccc(C(=O)Nc2ccc(Br)cc2)c1`, the growth in experiment [1] is 18.5% [25 µM]; in [2], 29.1% [25 µM]; in experiment [3], 64.2% [25 µM]; in experiment [4] it was 80.7% [25 µM]; in [5], 35.8% [25 µM]; in experiment [6], 21.1% [25 µM]. The growth in experiment [7] is 39.6% [25 µM]; in experiment [8], 38.1% [25 µM]; in [9] it was 53.6% [25 µM]; in [10] it was 52.4% [25 µM].

Consider `Nc1nc(Nc2ccccc2SSc2ccccc2Nc2nc(N)nc(-c3cccs3)n2)nc(-c2ccsc2)n1`, for which the growth in experiment [1] is 59.5%; in experiment [2], 85.2%; in experiment [3] it was 90.6%; in experiment [4], -41.2% (active); in experiment [5] it was 55.9%; in experiment [6], 104%. The growth is 85.3% in experiment [7], 18.4% in [8] and 93.6% in experiment [9].

In the case of `O=C1Nc2cc(-c3ccc(NC(=O)c4ccccc4)cc3)ccc2/C1=C/c1ccc[nH]1`, the growth in [1] was 66.7%; in experiment [2] it was 90.6%; in experiment [3], 94.1%; in [4], 104%; in [5] it was 83.4%; in experiment [6], 115%. The growth in experiment [7] was 92.2%; in experiment [8] it was 103%; in experiment [9] it was 107%.

As to `COc1cc2cc(CN3CCN(c4nccc(-c5ccc6ccccc6c5)n4)CC3)c(=O)[nH]c2cc1OC`, the growth in [1] was 97.3%; in [2] it was 96.5%; in experiment [3] it was 98.4%; in experiment [4] it was 96.2%; in experiment [5], -35.9% (active); in experiment [6], 98.4%. Moreover, the growth in experiment [7] was 85.6%; in experiment [8], 2.34% (active); in experiment [9], 32.7%; in experiment [10], 80%.

As for `O=Cc1cc2ccccc2nc1Oc1ccc(C(F)(F)F)cc1`, the growth in [1] is 85.3%; in experiment [2], 76.9%; in experiment [3] it was 94.9%; in experiment [4], 80.9%; in [5] it was 98.8%; in experiment [6], 52.8%. Also, the growth was 85.4% in [7], 98.4% in experiment [8] and 101% in [9].

Regarding `OCc1cnccc1NCCCCOc1ccc(Oc2ccccc2)cc1`, the growth in [1] was 46.6%; in experiment [2], 70.1%; in experiment [3], 94.7%; in experiment [4] it was 72.1%; in experiment [5] it was 69.6%; in [6], 43%. Further, the growth is 62.9% in [7], 78.3% in [8], 56.8% in experiment [9] and -10.4% (active) in experiment [10].

Turning to `NC(=O)CSSCC(N)=O`, the growth in experiment [1] was 99.2%; in [2], 108%; in experiment [3], 96.9%; in [4], 103%; in [5], 111%; in experiment [6], 83.8%. The growth was 92.1% in experiment [7], 93.1% in experiment [8] and 95.3% in [9].

As to `CCOC(=O)c1cc(C#N)n2ccc3ccccc3c12`, the growth in experiment [1] is 94.7%; in experiment [2] it was 97.5%; in experiment [3], 98.1%; in experiment [4] it was 105%; in experiment [5], 100%; in experiment [6], 93.5%. Besides, the growth in experiment [7] is 92.2%; in [8], 98.8%.

As for `COc1cc2oc(-c3cccc(C(=O)Nc4ccccc4)c3)cc(=O)c2c(O)c1OC`, the growth was 86.9% in experiment [1]; 73.2% in experiment [2]; 66.4% in experiment [3]; 8.89% (active) in experiment [4]; 33.7% in experiment [5]; 5.28% (active) in experiment [6]. For the same compound, the growth in experiment [7] is 91.3%; in experiment [8], 60.3%; in [9], 31.5%; in [10], 92.3%.

With `O=C(Nc1ccc(F)cc1)Nc1ccc(NC(=O)c2cc(Cl)nc3ccccc23)cc1`, the growth was 69.2% in experiment [1]; 52.8% in experiment [2]; 59.6% in experiment [3]; 22.4% in experiment [4]; 18.5% in [5]; 23.5% in experiment [6]. In addition, the growth in experiment [7] is 61.7%; in [8] it was 79.8%; in experiment [9] it was 98.4%; in experiment [10] it was 53.5%.

With `CCCCCN1C=C/C(=C\C(=O)N(C)c2ccc(OC(F)(F)F)cc2)c2ccccc21`, the growth in experiment [1] was 87.1%; in experiment [2], 95%; in experiment [3] it was 99.6%; in experiment [4] it was 90.8%; in experiment [5] it was 101%; in experiment [6] it was 98.1%. Further, the growth is 78.5% in experiment [7], 91.3% in experiment [8], 99.4% in [9] and 104% in [10].

Consider `C#CCNC(=O)[C@H](Cc1ccccc1)NC(=O)[C@]12CC[C@@H](C(=C)C)[C@@H]1[C@H]1CC[C@@H]3[C@@]4(C)CCC(=O)C(C)(C)[C@@H]4CC[C@@]3(C)[C@]1(C)CC2`, for which the growth is 70.6% in experiment [1]; 68.7% in [2]; 69.9% in experiment [3]; 77.1% in experiment [4]; 66.7% in [5]; 66% in [6]. For the same compound, the growth in experiment [7] is 52.6%; in [8], 53.9%; in [9] it was 76%; in [10], 78.7%.

Regarding `COc1cc2c(=O)n(CCN(C)C)c3c4cc5c(cc4ccc3c2cc1OC)OCO5`, the growth in experiment [1] is -20.7% (active); in experiment [2], -97.6% (active); in experiment [3] it was -15.7% (active); in experiment [4], -5.77% (active); in experiment [5], -31.6% (active); in experiment [6] it was -9.74% (active). Besides, the growth in experiment [7] was -37.9% (active); in [8], -84.9% (active); in experiment [9], -58.7% (active); in experiment [10], -56.3% (active).

Take `O=C(/C=C(/C=C/c1csc2ccccc12)OB(F)F)/C=C/c1csc2ccccc12`: the growth in experiment [1] is 23%; in experiment [2], 27.9%; in [3] it was 96.9%; in [4], 90.7%; in experiment [5], 66.7%; in [6], 44.6%. Moreover, the growth was 2.34% (active) in experiment [7], 70.1% in experiment [8], -2.14% (active) in experiment [9] and -2% (active) in experiment [10].
